Sampled rows, rich in hits. Any-hit rate of the full collection: about 18%.
TDP1 cell noCPT: qHTS for Inhibitors of human tyrosyl-DNA phosphodiesterase 1 (TDP1): qHTS in cells in absence of CPT; DT40 Tdp1-/- hTDP1 cells, no CPT, ATP luminescence, 48 h; Potency, µM (top dose mostly 46.2 µM), inactives show top-dose activity change, negative = growth inhibition, actives largely listed as inhibitors; actives 15% (n = 420,000); AID 686978, 2013; note: potency is the fitted concentration of half-maximal effect; % is set by controls: 0 for no effect and ±100 for the full control effect; nearly all actives have a fitted effect of over 55% in size
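Readout: luminescence from CellTiter-Glo after 30 min in the dark at RT. Cells: DT40 Tdp1-/- with stable hTDP1, 400/well. Exposure: compounds alone, ≥48 hr, 37 °C.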
HepG2 tox: qHTS for Inhibitors of TGF-b: Cytotox Counterscreen | HepG2 CAGA-GFP viability, ATP luminescence, 18 h | Potency, µM (titrated, usually from 46.1 µM), for the others: top-dose activity change, negative = cytotoxicity, most hits filed as cytotoxic | actives 0.76% (n = 410,000); note: potency is the fitted concentration of half-maximal effect
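HepG2 CAGA-GFP cells (1000/well, DMEM with 1% FBS) received compound, then TGF-beta at 500 pg/mL final, and were incubated 18 hours at 37 degrees C. Viability was read by CellTiter-Glo luminescence. Media-only wells were set as complete cell-killing and DMSO as no toxicity.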
IL-1B inflam inh: qHTS for Inhibitors of Inflammasome Signaling: IL-1-beta AlphaLISA Primary Screen; activity change, % at 57.5 µM; actives 4.7% (n = 360,000); THP-1 LPS/ATP IL-1B secretion, AlphaLISA, 16 h; hits give low values; AID 743279, 2014; in the data active = activity change below about -50%; inconclusive = mostly about -30% to -49%; note: % is set by controls: 0 for no effect and ±100 for the full control effect
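Secreted IL-1B measured by AlphaLISA bead assay after 16 h compound exposure of THP-1 cells; compounds (final up to 57.5 uM) added 1 h before LPS (250 ng/mL) and ATP (1.25 mM) stimulation; lower signal means less secretion.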
DT40 TDP1 CPT: qHTS for Inhibitors of human tyrosyl-DNA phosphodiesterase 1 (TDP1): qHTS in cells in presence of CPT | chicken DT40 Tdp1-/-;hTDP1 cells + 20 nM CPT, ATP luminescence, 48 h | Potency, µM (doses to about 46.2 µM), without a hit: at the highest dose activity change, negative = growth inhibition, actives largely listed as inhibitors | actives 12% (n = 420,000) | AID 686979, 2013; note: potency is the fitted concentration of half-maximal effect; % is set by controls: 0 for no effect and ±100 for the full control effect; nearly all actives have a fitted effect of over 55% in size
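Chicken DT40 Tdp1-/- cells stably complemented with human TDP1 were seeded at 400 cells/well in medium containing 20 nM camptothecin, exposed to pin-transferred compounds, and grown at 37 °C for at least 48 hr. Viability was read as ATP luminescence.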
TDP1 block: qHTS Assay for Inhibitors of Tyrosyl-DNA Phosphodiesterase (TDP1); Tyrosyl-DNA phosphodiesterase 1 (Homo sapiens), Q9NUW8; recombinant TDP1, AlphaScreen DNA substrate cleavage; Potency, µM (titrated, usually from 130 µM), without a hit: top-dose activity change, negative = inhibition, hits mostly inhibitors; actives 0.28% (n = 350,000); AID 485290, 2010; note: potency is the fitted concentration of half-maximal effect; % is set by controls: 0 for no effect and ±100 for the full control effect; nearly all actives have a fitted effect of over 40% in size
Target sequence (Q9NUW8 whole entry, looked up): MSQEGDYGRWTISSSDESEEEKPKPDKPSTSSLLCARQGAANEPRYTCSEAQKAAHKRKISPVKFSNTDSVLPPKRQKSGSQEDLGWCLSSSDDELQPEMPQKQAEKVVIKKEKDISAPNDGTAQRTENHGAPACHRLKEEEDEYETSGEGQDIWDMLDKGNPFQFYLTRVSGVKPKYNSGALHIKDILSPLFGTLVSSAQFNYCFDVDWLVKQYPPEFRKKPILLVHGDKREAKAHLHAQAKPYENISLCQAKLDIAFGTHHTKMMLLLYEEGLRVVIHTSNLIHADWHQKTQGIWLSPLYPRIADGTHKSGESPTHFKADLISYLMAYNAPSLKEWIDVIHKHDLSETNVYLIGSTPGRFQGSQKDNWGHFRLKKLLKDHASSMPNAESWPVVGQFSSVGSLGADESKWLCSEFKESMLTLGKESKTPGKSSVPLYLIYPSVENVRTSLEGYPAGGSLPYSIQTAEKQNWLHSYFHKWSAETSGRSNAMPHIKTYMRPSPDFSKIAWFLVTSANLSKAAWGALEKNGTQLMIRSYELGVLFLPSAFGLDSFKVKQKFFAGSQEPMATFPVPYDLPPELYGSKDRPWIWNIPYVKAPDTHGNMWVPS
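Tdp1 1 nM final; 15 min RT w/ cpd; substrate 15 nM, 5 min; beads 10 ug/ml, 10 min; AlphaScreen read. Neg ctrl: no enzyme.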
TGFb inhibitor: qHTS for Inhibitors of TGF-b; HepG2 CAGA-GFP TGF-b/SMAD3 reporter, GFP fluorescence, 18 h; TGF-beta stimulated, 500 pg/mL final; actives 1.2% (n = 410,000); Potency, µM (top dose mostly 46.1 µM), without a hit: top-dose activity, negative = inhibition, most hits filed as inhibitors; note: potency is the fitted concentration of half-maximal effect; % is set by controls: 0 for no effect and ±100 for the full control effect; nearly all actives have a fitted effect of over 65% in size
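TGF-beta reporter screen: HEPG2 CAGA-GFP, 1% FBS, 500 pg/mL TGF-beta final, 18 h; per-cell GFP summed per well; curves fitted and categorized by class.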
Starred values were filed as active, the others as inactive; ? = inconclusive; · = no result given; [ ] = dose if it differs, or a comment. Unless noted, calls come from the whole dose curve; as a rule, active = well fitted curve in the direction sought with a large enough effect; inconclusive = small, poorly fitted or top-dose-only effect, or another doubt; inactive = no such curve, though single readings can be large; an effect the other way counts as inactive or inconclusive.

SMILES | TDP1 cell noCPT | HepG2 tox | IL-1B inflam inh | DT40 TDP1 CPT | TDP1 block | TGFb inhibitor
Cc1cc(C)c(C)c(S(=O)(=O)N2CCC(C(=O)Nc3ccccc3N3CCOCC3)CC2)c1C | 15µM* | 5% | -7 | ? | -6% | -3%
Nc1c(N(CCC2=CCCCC2)C(=O)COc2ccc(F)cc2Cl)c(=O)[nH]c(=O)n1Cc1ccccc1 | 6.5µM* | 3.5µM* | -55* | 5.8µM* | · | 3.2µM*
NC(=O)c1ccsc1NC(=O)COC(=O)c1cc(Cl)ccc1O | -26% | 0% | 6 | ? | 7%[0.505 µM] | 8%
COc1cccc(NC(=O)CCC2CCN(C(=O)c3sccc3C)CC2)c1 | 21µM* | -3% | 0 | 21µM* | 2% | 0%
O=C(NCCCn1ccnc1)C(=O)NCC1OCCCN1S(=O)(=O)c1ccccc1 (configuration not stated) | -6% | -10% | 0 | -17% | -3% | 4%
CCOC(=O)C(CC)n1cnc2c(nnn2-c2ccc(F)cc2)c1=O (configuration not stated) | -2% | -1% | 19 | -2% | · | 1%
CC(=O)c1ccc(OCCCC(=O)N2CCN(S(=O)(=O)c3cccs3)CC2)cc1 | 12µM* | -18% | -21 | ? | 6% | -6%
CN1CCN(C2Cc3cc(F)ccc3Sc3ccc(Cl)cc32)CC1 (configuration not stated) | ? | -105% | ? | ? | · | 32µM*
Cc1cccc(C)c1-n1nnnc1-c1nc2cc3ccccc3cc2[nH]c1=O | 0.73µM* | · | 8 | 0.52µM* | · | ·
CN1/C(=N\O)c2cccc3cccc1c23 | ? | -5% | -3 | ? | -2% | 0%
COC(=O)c1cc2c(ccn2-c2ccc(F)cc2)n1Cc1cccc(OC)c1 | 16µM* | -21% | -16 | 7.3µM* | 8% | -2%
NC(=O)CSc1ncnc2c1nnn2Cc1ccc(F)cc1 | ? | -24% | -96* | 2% | 1% | -17%
Nc1ccccc1SSc1ccccc1N | 3.7µM* | -100% | -97* | 5.2µM* | -9% | ?
O=C(Nc1ccccc1)C1CCCCN1S(=O)(=O)c1ccccc1 (configuration not stated) | ? | 43% | 9 | -9% | -3% | -22%
CCN1CCCc2cc(CN(CCN3CCOCC3)C(=S)Nc3ccccc3OC)ccc21 | 16µM* | 62% | -3 | ? | 7% | 59%
CCN1CCN(C(=O)C2CCN(Cc3nc(-c4cccc(Cl)c4)oc3C)CC2)CC1 | 16µM* | -15% | ? | 21µM* | -1% | 1%
O=C(NCc1cccs1)C1CC(c2ccc(Cl)cc2)=NO1 (configuration not stated) | 12µM* | -6% | 4 | 13µM* | -6% | ?
COc1ccccc1NC(=O)Nc1nc(CC(=O)Nc2cccc(F)c2)cs1 | ? | -23% | -9 | ? | 0% | -14%
COc1ccc(NC(=O)N2CCCC(C(=O)NC(C)C)C2)cc1 (configuration not stated) | -6% | 6% | -3 | -7% | -1%[56.1 µM] | 10%
COc1ccc(-c2cc(C)no2)cc1S(=O)(=O)N1CCN(c2ccccc2F)CC1 | ? | -35% | 0 | ? | 8% | -28%
CCOc1ccc2c(c1)C(=O)C(=O)N2CC1COc2ccccc2O1 (configuration not stated) | 0.82µM* | 0% | -3 | 1.2µM* | · | ?
Cc1ccc(N(C)C(=O)c2ccc3c(Cl)c4c(nc3c2)CCC4)cc1C | ? | -96% | -65* | ? | 4% | ?
COc1ccc2c(c1)CCCC21NC(=O)N(CC(=O)NCc2cccs2)C1=O (configuration not stated) | -43% | -2% | ? | -3% | 1% | 0%
COc1ccc(S(=O)(=O)c2c(O)c3ccc(C(=O)NCc4ccc(F)cc4)cc3[nH]c2=O)cc1 | 1% | 3% | · | 7% | -10% | ?
CN(C)/C=C/C(=O)c1ccccc1OCc1cnc(Cl)s1 | -17% | 4% | 22 | -6% | 5% | 1%
SMILES | TDP1 cell noCPT | HepG2 tox | IL-1B inflam inh | DT40 TDP1 CPT | TDP1 block | TGFb inhibitor
O=C(OC1CCCC1)c1ccc(Cl)cc1Cl | ? | 1% | 9 | -14% | · | 1%
Cc1cnc(C(=O)OCC(=O)Nc2ccc(Br)cc2F)cn1 | -4% | 2% | 8 | ? | 0% | ?
CCOC(=O)C(=O)C1(C(=O)OCC)Oc2cc(OC)cc(OC)c2C(=O)C1c1ccccc1 (configuration not stated) | -9% | · | · | -2% | ? | ·
CN(Cc1ccccc1)S(=O)(=O)c1ccc(F)c(C(=O)Nc2cc(Cl)cc(Cl)c2)c1 | ? | -16% | · | ? | 5% | ?
CCCC(C(=O)NC(C)(C)C)N(Cc1ccc(F)cc1)C(=O)c1snc(C(N)=O)c1N (configuration not stated) | ? | -17% | 9 | -15% | · | -15%
S=C(NCC1CCCO1)N1CCN(c2nc(-c3ccccc3)cs2)CC1 (configuration not stated) | ? | -14% | -58* | ? | 0% | ?
Cc1ccc(NC(=O)COC(=O)CCn2c(C)csc2=O)c([N+](=O)[O-])c1 | -1% | 1% | -11 | 7% | 0% | 3%
COc1ccc(OC)c(S(=O)(=O)N2CCCC(C(=O)NC3CC3)C2)c1 (configuration not stated) | ? | -4% | 4 | ? | · | -18%
Cc1cccc(Cn2c(=O)n(-c3cc(C)cc(C)c3)c(=O)c3oc4ccccc4c32)c1 | 12µM* | -27% | · | 8.2µM* | -5% | -15%
Cc1ccc(C(=O)NCC(c2ccc(Cl)cc2)N2CCCCC2)cc1 (configuration not stated) | 13µM* | -30% | · | 12µM* | -2% | 0%
Cc1cc(=O)[nH]c(NNC(=O)c2ccc(Cl)cc2)n1 | 4% | 0% | 12 | 11% | · | 7%

Compound activity (PubChem BioAssay)
